Shown are actives, neighbours in structure and some others; about 5.9% of the full set was active somewhere.
RORgamma inh: inhibitors of mouse ROR gamma transcriptional activity; Potency, µM (series often up to 53.6 µM), most hits filed as inhibitors; P51450; Drosophila S2 Gal4-RORgamma UAS-luciferase reporter, 20 h; 310,000 tested, 5.4% active; also: nearly all actives have a fitted effect of over 60% in size
Target sequence (P51450 whole entry, looked up, the tested form may be a part): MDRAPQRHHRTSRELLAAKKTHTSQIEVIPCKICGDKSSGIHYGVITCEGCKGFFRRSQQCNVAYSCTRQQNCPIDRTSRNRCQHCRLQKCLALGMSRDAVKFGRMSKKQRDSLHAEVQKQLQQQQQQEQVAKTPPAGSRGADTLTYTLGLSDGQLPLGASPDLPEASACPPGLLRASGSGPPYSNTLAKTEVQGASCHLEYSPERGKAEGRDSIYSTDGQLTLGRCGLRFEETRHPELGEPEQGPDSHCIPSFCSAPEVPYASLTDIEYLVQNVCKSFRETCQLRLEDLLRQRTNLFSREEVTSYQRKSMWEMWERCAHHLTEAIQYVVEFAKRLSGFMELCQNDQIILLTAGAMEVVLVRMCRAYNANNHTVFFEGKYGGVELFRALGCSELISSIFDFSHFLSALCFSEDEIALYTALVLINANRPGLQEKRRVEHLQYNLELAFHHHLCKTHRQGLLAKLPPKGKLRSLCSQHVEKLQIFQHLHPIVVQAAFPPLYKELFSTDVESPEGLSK
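Stably transfected Drosophila Schneider cells are the test system, with ROR gamma fused to Gal4 and luciferase under UAS control; luminescence is read after 20 hr of 700 uM copper sulfate induction at ambient temperature.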
GALK inh: inhibitors of human galactokinase; 270,000 tested, 0.007% active; P51570; Potency, µM (top dose mostly 57.5 µM), hits mostly inhibitors; Purified GALK, Kinase-Glo residual ATP luminescence
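ATP-depletion format; final 35 uM ATP, 100 uM D-galactose, 5 nM enzyme; pH 8.0 HEPES/Mg2+ buffer; 60 min RT; luminescence read 10 min after detection reagent.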
rTrxR1 inhibitor: inhibitors of rat thioredoxin reductase 1; O89049; recombinant rTrxR1, NADPH fluorescence consumption, selenite substrate; 390,000 tested, 1% active; Potency, µM (series often up to 114 µM), most hits filed as inhibitors; also: nearly all actives have a fitted effect of over 65% in size
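Rat TrxR1 (90 nM in the dispensed reagent) was pre-reduced with 400 uM NADPH for 5 min at room temperature, then incubated with compound for 15 min. After 400 uM selenite was added, NADPH fluorescence (Ex 340/Em 450 nm) was followed for 8 min.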
Coupling enz: inhibits coupling enzyme system, counter-screen for aldolase hits | coupling enzyme system counterscreen, AmpLite Red fluorescence | activity change, negative = inhibition, % at 58.2 µM, hits read low | 290,000 tested, 0.67% active | AID 2472; in the data active = activity change below about -30%
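Fluorescence at 525 nm excitation and 598 nm emission measured inhibition of the coupled detection system without aldolase. Compounds (at 57.5 uM final) were preincubated 10 min at room temperature with coupling enzyme reagent before a 20 min substrate/AmpLite Red step.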
VP16 counter: counter-screen for ROR gamma inhibitors: Gal4-VP16 reporter; Drosophila S2 Gal4-VP16 UAS-luciferase, luminescence, 20 h; Potency, µM (highest dose often 53.6 µM), usual class: inhibitors; 310,000 tested, 3.5% active; AID 2546;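 also: Gal4-VP16 expression switched on by copper sulfate through the metallothionein promoter; nearly all actives have a fitted effect of over 50% in size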
TrxR1 substrate: substrates of rat thioredoxin reductase 1; purified TrxR1 substrate turnover, NADPH consumption readout; 390,000 tested, 0.01% active; O89049; AID 588456; Potency, µM (highest dose often 114 µM); also: nearly all actives have a fitted effect of over 50% in size
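Rat TrxR1, dispensed at 90 nM, was prereduced with 400 uM NADPH (final) for 5 min at ~22 deg C, then incubated with compound 15 min before 400 uM selenite. A first-read NADPH fluorescence drop versus no-compound background flagged substrates.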
Hits are given with their value; . = inactive; ? = inconclusive; / = no result shown; [ ] = another dose, or the depositor's remark. Unless noted, calls follow the shape of the dose curve; as a rule, active = well fitted curve in the direction sought with a large enough effect; inconclusive = small, poorly fitted or top-dose-only effect, or another doubt; inactive = no such curve, though single readings can be large; an effect the other way counts as inactive or inconclusive.

SMILES	RORgamma inh	GALK inh	rTrxR1 inhibitor	Coupling enz	VP16 counter	TrxR1 substrate
COc1cc(SC)ccc1C(=O)Nc1ccccn1	8.9µM	.	.	.	10µM	.
O=C(NNC(=S)NC1CCCCC1)c1ccccc1O	14µM	.	.	.	.	.
Cc1cccc(C)c1NC(=S)N(C)CCc1ccccn1	.	.	.	.	.	.
COC(=O)COc1ccc(S(=O)(=O)NCc2ccco2)cc1	.	.	.	.	.	.
O=C1CSC(=S)N1/N=C/c1ccc(O)c(O)c1O	.	.	?	-59	.	.
S=C(NCC1CCCO1)Nc1ccc(Nc2ccccc2)cc1 (stereo unspecified)	?	.	.	.	?	.
COc1ccccc1OCCN1C(=O)S/C(=C\c2ccco2)C1=O	.	.	.	.	?	.
COc1cccc(NC(=S)NC(=O)Cc2ccc(Cl)cc2)c1	7.1µM	.	.	.	7.1µM	.
O=C(Cc1cccc2ccccc12)N/N=C/c1ccc2cccc(O)c2n1	13µM	.	.	.	?	.
O=[N+]([O-])c1ccc2c(c1)oc1ccccc12	.	.	.	.	.	.
COc1ccc(/C=C(\C#N)c2nc(-c3ccc(Cl)c(Cl)c3)cs2)cc1OC	/	/	.	/	/	.
COc1cccc(-n2c(CN3CCN(c4ccc(C)cc4)C(C)C3)nc3ccc([N+](=O)[O-])cc3c2=O)c1 (stereo unspecified)	.[10 µM]	.	.	.	.	.
NS(=O)(=O)c1ccc(CCNC(=S)NC2CCCCC2)cc1	.	.	.	.	.	.
Cc1cc(C)n(-c2nc(SCCN(C)C)c3c4c(sc3n2)CCCC4)n1	2.8µM	.	.	.	7.9µM	.
Cc1ccccc1OC(=O)n1c(=S)oc2cc(Cl)ccc21	?	.	.	.	?	.
COCCCNC(=O)c1cc(Sc2nnc(C)s2)nc2ccccc12	?	.	.	.	.	.
O=C(O)CCSc1ccc([N+](=O)[O-])cc1[N+](=O)[O-]	.	.	71µM	.	.[10 µM]	.
Cc1ccc(-c2nc(C(Cl)Cl)c3ccccc3n2)cc1	?	/	.	.	8.9µM	.
O=C(Nc1ccc(S(=O)(=O)Nc2ncccn2)cc1)c1ccc(S(=O)(=O)N2CCCC2)cc1	13µM	.	.	.	.	.
CCn1cc(C(=O)O)c(=O)c2cc(F)c(N3CCN(C(=S)NC(=O)c4ccc(F)cc4)CC3)cc21	2.51µM	.	.	.	3.98µM	.
CSc1cccc(NC(=O)C2CCN(C(=O)c3cnn(-c4ccccc4)c3-n3cccc3)CC2)c1	/	/	.	/	/	.
Cc1cc(Br)ccc1NC(=S)NCCc1ccccc1	2.5µM	.	.	/	6.3µM	.
Cc1ccccc1CSc1[nH]c(=O)ncc1C	.	.	.	.	.	.
Cn1cnnc1Sc1ccc(C(=O)OCC(=O)Nc2ccccc2)cc1[N+](=O)[O-]	.[10 µM]	.	?	.	.	.
CS(=O)(=O)c1ccc(Cl)c(NC(=O)CCl)c1	14µM	.	13µM	.	.	.
SMILES	RORgamma inh	GALK inh	rTrxR1 inhibitor	Coupling enz	VP16 counter	TrxR1 substrate
NC(=O)Cc1nc(-c2ccc(F)cc2)cs1	.	.	.	.	.	.
CCc1ccc(NC(=O)CSc2nc3nc(C)cc(C)n3n2)cc1	.	.	.	/	1.1µM	.
CCN(CC(=O)Nc1c(C(=O)OC)[nH]c2ccc(Cl)cc12)c1ccc2c(c1)OCO2	.	.	.	.	.	.
O=C(NCCNC1CCC(c2ccccc2)CC1)c1ccc(F)cc1 (stereo unspecified)	.	.	.	.	.	.
CCOC(=O)N/N=C\c1ccc(-c2cc(Cl)ccc2Cl)o1	.	.	.	.	.	.
CC(C)c1ccc(NC(=S)N2CCN(C)CC2)cc1	.	.	.	/	.	.
Oc1ccc(NCc2ccccc2OCc2ccccc2)cc1	?	.	?	-48	?	.
